Screening data from PubChem BioAssay.
PREPL inh: PREPL enzyme inhibitors, primary screen, biochemical, fluorescence polarization; 320,000 tested, 0.68% active; recombinant PREPL, fluorescence polarization activity-based probe; inhibition, % at 5.96 µM; Prolyl endopeptidase-like (Homo sapiens), Q4J6C6; in the data active = inhibition above about 43%;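 also: 0% = enzyme with DMSO and 100% = wells lacking enzyme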
RAD54 inh: inhibitors of human RAD54 branch migration, primary screen, biochemical, fluorescence, single point. DNA repair and recombination protein RAD54-like (Homo sapiens), Q92698. RAD54 Holliday junction branch migration, FAM/BHQ fluorescence. inhibition, % at 10.4 µM. 360,000 tested, 0.14% active. AID 602329, 2012;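 active = mean normalized replicate activity at least 40 and at least half of replicates scoring 40 or more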;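 also: 0% = median of neutral control wells and 100% = median of positive control wells; inhibitors cause a drop in the FAM fluorescence signal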
MIN6 prolif-1: inducers of MIN6 beta-cell proliferation, primary screen, ATP luminescence, uHTS | MIN6 cells proliferation, ATPlite luminescence, 48 h; cells starved in 0.2% serum; 100% = growth in 10% serum | 330,000 tested, 0.29% active | proliferation, % at 10 µM | AID 2380, 2010;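 active = compounds whose signal lies at least 3.5 SD above the mean of all wells on their plate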;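 also: 0% = DMSO-treated cells in low-serum medium and 100% = 10% serum control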
FID counter: compounds displacing fluorescent DNA intercalator, primary screen, artefact control for HCV NS3 helicase inhibitor project, biochemical, FID fluorescence. DNA fluorescent intercalator displacement. inhibition, % at 7.9 µM. 290,000 tested, 0.17% active; in the data active = inhibition above about 37%;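 also: 0% = vehicle and 100% = reference compound; higher means more ethidium bromide displaced from hairpin DNA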
RAD52 anneal inh: RAD52 DNA annealing inhibitors, primary screen, biochemical, FRET, single point, set 2. DNA repair protein RAD52 homolog (Homo sapiens), P43351. recombinant RAD52 DNA annealing, FRET fluorescence. inhibition, % at 18.7 µM. 360,000 tested, 0.46% active. AID 651710, 2012;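 active = every replicate showing at least 50% inhibition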
UBC13 inh: UBC13 polyubiquitin chain formation inhibitors, primary screen, biochemical, TR-FRET, uHTS. Ubiquitin-conjugating enzyme E2 N (Homo sapiens), P61088. inhibition, % at 20 µM. 330,000 tested, 0.47% active; in the data active = inhibition above about 45%, passing the limit was not always enough
Target sequence (P61088 whole entry, looked up): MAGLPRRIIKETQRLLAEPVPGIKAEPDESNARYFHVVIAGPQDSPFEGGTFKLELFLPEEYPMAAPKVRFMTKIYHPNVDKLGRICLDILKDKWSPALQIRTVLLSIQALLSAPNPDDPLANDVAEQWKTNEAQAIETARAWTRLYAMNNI
MIN6 prolif-2: inducers of beta-cell proliferation in MIN6, confirmation, MIN6 cells, mouse. shares compounds with MIN6 prolif-1. ATPlite luminescence, 48 h; cells kept in 0.2% serum; scaled between 0.2% and 10% serum. proliferation increase, % at 50 µM. 920 tested, under 10 active. AID 463095, 2010;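 active = proliferation increase above 40% at any of the four tested concentrations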
* = called active by the depositor; · = no result given. An excerpt weighted towards active compounds, which were near 1.3% of everything screened.

SMILES | PREPL inh | RAD54 inh | MIN6 prolif-1 | FID counter | RAD52 anneal inh | UBC13 inh | MIN6 prolif-2
CCOC(=O)C1=C(COC(=O)/C=C/c2ccc(OC)cc2OC)NC(=O)NC1C (stereo not given) | 2.2 | 2.2 | 13.1* | · | -19.6 | 7.0 | 1.6
Cc1ccc(CNC(=O)CCNC(=O)N2CCn3c2nc2ccccc23)cc1 | -9.8 | -1.3 | 13.5* | -40.2 | -2.3 | 1.8 | -2.0
COCC(=O)N1C[C@H](C)[C@@H](OC)CN(C)C(=O)c2ccc(NC(=O)c3ccc(OC)cc3)cc2OC[C@H]1C | · | 2.5 | · | · | 10.8 | · | ·
CSc1nc(N)nc(SC2C=CCCC2)c1C#N (stereo not given) | 3.7 | -9.2 | 5.9* | -1.5 | -5.1 | 9.4 | 8.9
O=C(CCNS(=O)(=O)c1ccc(Cl)cc1)N1CCC2(O)CCCCC2C1 (stereo not given) | 12.4 | -1.1 | 5.6* | -9.2 | · | -0.9 | -0.9
O=[N+]([O-])c1cn(-c2nc(-c3ccco3)cc(C(F)(F)F)n2)cn1 | -3.3 | -0.2 | 7.7* | -0.6 | · | -6.0 | -0.2
Cc1ccccc1C(=O)Nc1cc(S(=O)(=O)N2CCCCC2)ccc1N1CCN(C)CC1 | 13.5 | · | -4.5 | 15.4 | · | 18.4 | ·
CO[C@H]1CC[C@@H]2CCN(C)C(=O)[C@H](C)[C@@H](OC)CN(C)C(=O)c3cc(C#N)ccc3OC[C@H]1O2 | · | 4.0 | · | · | 1.7 | · | ·
CCOC(=O)CSc1nc2ccccc2c(=O)n1C1CCCC1 | -6.0 | -17.4 | 5.3* | -21.0 | · | 1.1 | -6.5
CCN(CC)S(=O)(=O)c1cc(OC)c(Cl)cc1OC | -4.7 | · | 7.8* | -6.8 | -5.7 | 3.7 | -1.4
Brc1nnc2n1-c1ccccc1Sc1ccccc1-2 | -10.0 | -3.8 | 5.6* | -15.2 | · | -2.2 | -6.0
CCCCNC(=S)NNC(=O)c1csc(C)c1CC | 0.3 | · | 0.0* | -5.0 | · | 7.6 | -2.3
Cn1nc2c3cc(F)ccc3n(Cc3ccc(F)cc3)cc-2c1=O | 7.5 | · | -3.2 | -17.1 | -22.2 | 3.9 | ·
COC(=O)c1ccc(SC)cn1 | -10.0 | · | 10.6* | -0.5 | -12.9 | 5.6 | 0.1
O=C(C[C@@H]1CC[C@H]2[C@@H](COC[C@H](O)CN2Cc2cc(F)ccc2F)O1)N[C@@H]1CCN(Cc2ccccc2)C1 | · | 6.3 | · | · | -3.9 | · | ·
C[C@H]1CN([C@@H](C)CO)C(=O)c2cc(NC(=O)Cn3cnnn3)ccc2O[C@@H]1CN(C)C(=O)Nc1cccc2ccccc12 | · | 9.6 | · | · | -5.7 | · | ·
CN(C)CC(=O)Nc1ccc2c(c1)[C@@H]1C[C@H](CC(=O)NCc3ccccc3F)O[C@@H](CO)[C@@H]1O2 | · | 4.6 | · | · | · | · | ·
Cc1ccc(Cn2c(=N)c(S(=O)(=O)c3ccc(Br)cc3)cc3c(=O)n4ccccc4nc32)cc1 | -3.9 | 1.4 | 1.0 | -5.5 | · | -13.2 | ·
Cc1cc(C)n(C(=O)COc2ccc([N+](=O)[O-])cc2)n1 | -2.7 | 0.3 | 5.3* | -4.5 | · | 7.0 | 3.9
Cc1ccc(S(=O)(=O)N(C)C[C@H]2OCCCC[C@H](C)Oc3ccc(NC(=O)C4CCCCC4)cc3C(=O)N([C@@H](C)CO)C[C@@H]2C)cc1 | · | 4.4 | · | · | · | · | ·
COc1ccc(S(=O)(=O)N(C)C[C@H]2Oc3ccc(NC(=O)Nc4ccc5c(c4)OCO5)cc3C(=O)N([C@@H](C)CO)C[C@H]2C)cc1 | · | -4.0 | · | · | 6.5 | · | ·
O=C(CS(=O)(=O)c1ccc(Br)cc1)N1CCOCC1 | -0.6 | 6.4 | 11.2* | 1.6 | -15.5 | 3.6 | -2.9
CO[C@H]1CN(C)C(=O)c2ccc(NC(=O)C3CC3)cc2OC[C@@H](C)N(C(=O)c2ccccc2F)C[C@H]1C | · | -0.3 | · | · | 1.3 | · | ·
Cc1cc(C(=O)Nc2ccc3c(c2)C(=O)N(C)[C@H]2CC[C@@H](CC(=O)NC4CCCC4)O[C@@H]2CO3)no1 | · | -11.7 | · | · | -1.9 | · | ·
COc1ccc(C(=O)N=C2SC3CS(=O)(=O)CC3N2Cc2ccc(OC)c(OC)c2)cc1 (stereo not given) | 11.1 | 0.7 | 10.8* | -56.9 | -13.7 | 9.2 | -2.3
